From PubChem BioAssay (NCATS) come the findings set out here.

Inconclusive results are not listed. A call without a number means that no potency is given here. Calls of active or inactive are those of the source. The call rests on the fitted dose curve; in most records, active means well fitted inhibition curve with a large enough effect; inconclusive means small, poorly fitted or top-dose-only effect; inactive means no such curve, though single readings can be large or run the other way.
Potency means the concentration at half of the fitted maximal effect.

The assay concerns the target Retinaldehyde dehydrogenase 3 (Homo sapiens) (UniProt P47895). Kind of assay: qHTS for Inhibitors of the Aldehyde Dehydrogenase Family (ALDH1A3) Primary screen (AID 2061315). The note with it: ALDH inhibition qHTS; series mostly up to 56 µM. For orientation: qHTS replaces the single test concentration by a dilution series.
For the compound `CC(=O)SCC(CC(=O)c1ccc(C)cc1)C(=O)O` (centres undefined), the Potency result is “inactive”.

As to `CCCCNc1ccc(C(=O)OCCN(CC)CC)cc1`, the Potency result is “inactive”.

As for `N#Cc1c(-c2csc(-c3no[n+]([O-])c3C#N)c2)no[n+]1[O-]`, the Potency result was “inactive”.

With `N#Cc1ccccc1OC1=NS(=O)(=O)c2ccccc21`, the Potency result is “inactive”.

Turning to `CC(C)c1ccccc1-c1ncc(F)c(NC(C)(C)c2ccc(-c3cccnc3)cc2)n1`, the Potency result is “inactive”.

In the case of `CC(=O)NCCC(=O)N[C@@H](CCC(N)=O)C(=O)N[C@@H](CO)C(=O)N[C@@H](CCC(N)=O)C(=O)N[C@@H](CCC(N)=O)C(=O)N[C@H](C(=O)N[C@@H](Cc1ccccc1)C(=O)N[C@]1(C)CCCCCCC=CCCC[C@@](C)(C(=O)N[C@@H](CCC(N)=O)C(=O)N[C@@H](CC(N)=O)C(N)=O)NC(=O)[C@H](CC(C)C)NC(=O)[C@H](CC(C)C)NC(=O)[C@@H](CCCNC(=N)N)NC(=O)[C@H](Cc2c[nH]c3ccccc23)NC(=O)[C@H](CC(C)C)NC(=O)[C@H](CC(N)=O)NC1=O)[C@H](C)O`, the Potency result is “inactive”.

Consider `COc1ccc(C2=Nn3c(nnc3-c3cccc(OC)c3OC)SC2)cc1`, for which the Potency result is “inactive”.

For `O=C(CSc1nnc(-c2cccc(S(=O)(=O)N3CCCC3)c2)n1-c1ccccc1)Nc1ccc(F)cc1`, the Potency entry was “inactive”.

For the compound `COc1ccc(C2=Nn3c(nnc3-c3cc(OC)cc(OC)c3)SC2)cc1`, the Potency result was “inactive”.

Regarding `COc1ccc(C[C@H](N)C(=O)N[C@H]2[C@@H](O)[C@H](n3cnc4c(N(C)C)ncnc43)O[C@@H]2CO)cc1`, the Potency entry is “inactive”.

Take `O=C(O)c1ccc2c(c1)C(=O)N([C@H](Cc1ccc(F)cc1)C(=O)O)C2=O`: the Potency result was “inactive”.

Turning to `Cn1ncc(-c2nnc(-c3ccccc3)n2CCCn2ccnc2)c1N`, the Potency result is “inactive”.

Take `O=C(O)c1ccc(S(=O)(=O)N[C@H](Cc2ccccc2)C(=O)O)cc1`: the Potency result was “inactive”.

As for `Cc1ccc(S(=O)(=O)NC(N)=NCCC[C@@H](NC(=O)CNC(=O)c2ccccc2)C(=O)Nc2cc(C(F)(F)F)ccc2Cl)cc1`, the Potency entry was “inactive”.

With `O=C(O)c1cccc(-c2noc(-c3ccccc3F)n2)c1`, the Potency is 316 nM (active).

In the case of `C[C@@](Cc1ccccc1)(C(=O)O)N1C(=O)c2ccc(C(=O)O)cc2C1=O`, the Potency result is “inactive”.

For `Cc1ccccc1C[C@H](C(=O)O)N1C(=O)c2ccc(C(=O)O)cc2C1=O`, the Potency entry was “inactive”.

`CCCCN(CCCNC(=S)NCCCc1cnc[nH]1)c1ccc(Br)cn1`: the Potency entry is “inactive”.

Take `Cc1ccc(-c2cc(C(=O)N3CCCCC3)c3ccccc3n2)cc1C`: the Potency entry was “inactive”.

Consider `S=C(NCCCc1cnc[nH]1)NCCCN(Cc1ccc(Cl)c(Cl)c1)c1ccccn1`, for which the Potency result was “inactive”.

With `Cc1cccc2c(C(=O)O)cc(Cl)nc12`, the Potency entry was “inactive”.

`Cc1cc(N2C(=O)c3ccccc3C2=O)n[nH]1`: the Potency result was “inactive”.

With `O=C(O)c1ccc(S(=O)(=O)N[C@H](Cc2ccc(C(F)(F)F)cc2)C(=O)O)cc1`, the Potency result was “inactive”.

For `Cc1nnc(-c2cnn(C)c2N)n1CCCn1ccnc1`, the Potency result was “inactive”.

Regarding `COc1cc(F)cc(F)c1[S+](=O)([O-])N1CCN([S+](=O)([O-])c2ccc3c(c2)OCCO3)CC1`, the Potency result was “inactive”.

For the compound `O=C1c2ccccc2NC(c2ccc(-c3cccc([N+](=O)[O-])c3)o2)N1O` (centres undefined), the Potency entry was “inactive”.

Take `Cc1nnc(-c2ccccc2C(C)C)nc1NCc1ccc(-c2cccnc2)cc1`: the Potency entry is “inactive”.

For `N#Cc1ccc(-c2ccc(C3Nc4ccccc4C(=O)N3O)o2)cc1` (centres undefined), the Potency entry was “inactive”.

On to `Fc1cc(Nc2nc(-c3ccncc3)nc3ccccc23)ccc1N1CCCCC1`, for which the Potency result was “inactive”.

`Cc1cc2c(s1)c1cnn(Cc3c(Cl)ccc(C)c3F)c(=O)c1n2C`: the Potency result was “inactive”.

On to `O=C(C1CCN(c2nc(-c3ccc(Br)cc3)cs2)CC1)N1CCNCC1`, for which the Potency result was “inactive”.

`COc1ccc(C2Nc3ccccc3C(=O)N2CCO)cc1COc1ccc(NC(C)=O)cc1` (centres undefined): the Potency result was “inactive”.

`CC(=O)N(C(C)=O)n1c(C)nc2sc3c(c2c1=O)CCNC3`: the Potency entry is “inactive”.

As to `CCC(=O)C1CCCN(C(=O)CC(c2ccc3c(c2)OCO3)c2c(O)cc(OC)cc2OC)C1` (centres undefined), the Potency entry is “inactive”.
